Results taken from PubChem BioAssay AID1730 (National Center for Advancing Translational Sciences (NCATS), 2009).
Inconclusive results are not listed. Values without a mark were called inactive. Activity calls are given as the source filed them. The call rests on the fitted dose curve; in most records, active means well fitted inhibition curve with a large enough effect; inconclusive means small, poorly fitted or top-dose-only effect; inactive means no such curve, though single readings can be large or run the other way.

experiment: Counterscreen Assay for Inhibitors of the ERK Signaling Pathway using a Homogeneous Screening Assay; settings: AlphaScreen bead counterscreen in cell lysate, 5 h; series mostly up to 45.6 µM; activity change, negative = inhibition: at the top concentration
Description: qHTS Assay for Inhibitors of the ERK Signaling Pathway using a Homogeneous Screening Assay
NIH Chemical Genomics Center [NCGC]
NIH Molecular Libraries Screening Centers Network [MLSCN]
Assay Submitter (PI): Dr. Wei Zheng, NCGC/NIH
The Ras/extracellular-signal-regulated kinase (ERK) mitogen activated protein (MAP) kinase signaling pathway (ERK1/2 cascade) plays is a key role in transmitting signals from the cell surface to the nucleus (Nishida and Gotoh 1993; Chang and Karin, 2001). The cascade is initiated by the small G-protein Ras, which recruits Raf […], where activation occurs. Alternatively, this pathway can be activated by elevating intracellular cAMP.
Activation of the ERK pathway is essential in increased cell division and cell survival. Sustained and constitutive activation of the ERK pathway, however, has been linked to uncontrolled cell proliferation, increased cell survival, and tumor progression. Thus, the ERK has been as an attractive target for cancer chemotherapy in the past few years (Sebolt-Leopold and Herrera, 2004). Given its physiological and pathological importance, assessment of ERK phosphorylation has been broadly performed in both basic research and drug discovery. Most assays for the measurement of ERK phosphorylation use the antibody-based detection methods, such as western blot and ELISA. These assays require multiple reagent additions with cell wash steps and are not suitable for high-throughput screening.
The current cell-based ERK phosphorylation assay was performed using AlphaScreen platform. AlphaScreen is a two bead-based proximity-dependent chemical energy transfer luminescent assay platform. The assay reagents (ERK SureFire(TM) kit) were supplied from TGR BioSciences (Australia). In the presence of specific antibodies, phosphorylated ERK will bring "donor" and "acceptor" beads to a proximity range (<200 nm), and subsequently lead a chemical luminescent reaction upon exciting donor beads with 680 nm laser. To exclude the assay-related false positives, we used a biotinylated rabbit IgG to perform a counter-screen. The biotinylated antibody mimics the phosphorylated ERK1/2 for bringing streptavidin coated beads and protein-A coated beads to a proximity range for the AlphaScreen detection.
NCGC Assay Protocol Summary:
Biotinylated rabbit IgG was used to perform a counter-screen in the context of an AlphaScreen assay kit provided by PerkinElmer. Data were normalized to the controls for basal activity (DMSO only) and 100% activation (25 nM IgG). AC50 values were determined from concentration-response data modeled with the standard Hill equation.
(1) Seed 4 ul/well of resuspended frozen HEK293 cells containing 2000 cells in white 1536-well plates for overnight with 1% FBS at 37C under a humidified atmosphere containing 5% CO2 and 95% air.
(2) Add 23 nL compounds in DMSO solution. The final titration was 0.6 nM to 46 uM.
(3) Incubate at 37C for 30 min.
(4) Dispense 0.5uL vasopressin (25 nM in final)
(5) Incubate at 37C for 5 min.
(6) Dispense 0.5uL of 1:2 diluted 5x lysis buffer.
(7) Incubate at 37C for 10 min.
(8) Dispense 1.5uL of mixture of activation buffer and reaction buffer with AlphaScreen beads (streptavidin donor beads and protein-A acceptor beads, 10 ng/well for each).
(9) Incubate at room temperature for 5 hr.
(10) Detect the assay plate in an EnVision plate reader (PerkinElmer) using the AlphaScreen detection mode.
Keywords: ERK, MEK, type-1 vasopressin receptors, homogenous, cell-based kinase assay, MLSMR, MLSCN, NIH Roadmap, qHTS and NCGC

| Compound | Potency | activity change, negative = inhibition |
| --- | --- | --- |
| COc1ccc(N=C2C(=Nc3ccc(OC)cc3)N(c3ccc(OC)cc3)C(=S)N2C)cc1 | 4.47 µM (active) | – |
| Cc1ccc(Nc2ncnc3sc(C)c(C)c23)cc1 | – | -17.7% |
| Cc1ccc(NNc2c(C)nc3ccccc3nc2=O)cc1 | – | -9.99% |
| O=c1cc(-c2ccc(O)cc2)oc2cccc(O)c12 | – | -22.6% |
| Cc1cccc(CNc2ncnc3ccc(-c4cccc(NS(C)(=O)=O)c4)cc23)c1 | – | -11.9% |
| Cc1cc2nc3ccc(=[N+](C)C)cc-3sc2cc1N | – | -11.8% |
| Cn1nc(-c2ccc(Cl)cc2)nc2c(=O)n(C)c(=O)nc1-2 | – | -26.1% |
| COc1cc2ncnc(NCc3cccc(Cl)c3)c2cc1OC | – | -22.8% |
| CCN(C1CCCCC1)S(=O)(=O)c1ccc(S(=O)(=O)NCc2ccncc2)cc1 | – | 9.89% [at 57.5 µM] |
| C=C[C@]1(C)CC(=O)[C@@]2(O)[C@@]3(C)C(O)CCC(C)(C)C3C(O)C(OC(C)=O)[C@@]2(C)O1 (stereo not given in full) | – | -10.3% |
| C=CS(=O)(=O)c1ccc(Oc2ccc(S(=O)(=O)C=C)cc2)cc1 | – | -15.2% [at 57.5 µM] |
| Cc1sc2ncnc(Sc3nnnn3-c3ccc(Cl)cc3)c2c1C | – | -12.9% |
| COC(=O)c1cc(-c2ccc(OC)c(OC)c2)on1 | – | -10.6% [at 57.5 µM] |
| COc1ccc(CC(=O)Nc2cccc(-c3nnc(-c4cccc(C)c4)o3)c2)cc1OC | – | 9.16% [at 57.5 µM] |
| CN(C)c1ccc(Nc2c3c4c(cccc4n(C)c2=O)C(=O)c2ccccc2-3)cc1 | 3.16 µM (active) | – |
| Cc1cc(-c2ccccc2)n(-c2cc(N/N=C/c3ccccc3O)ncn2)n1 | – | -26.9% |
| CN(C)c1cc2c(Nc3ccc4c(cnn4Cc4ccccc4)c3)ncnc2cn1 | – | -6.45% |
| C=C[C@@]1(C)CC(=O)[C@@]2(O)[C@@]3(C)[C@@H](O)CCC(C)(C)[C@@H]3[C@H](O)[C@H](OC(C)=O)[C@@]2(C)O1 | – | -8.35% |
| C=C[C@@]1(C)CC(=O)[C@@]2(O)[C@@]3(C)[C@@H](O)CCC(C)(C)[C@@H]3[C@H](OC(=O)CCN(C)C)[C@H](OC(C)=O)[C@@]2(C)O1 | – | -32.2% [at 57.5 µM] |
| CCCN1C(=O)/C(=C2/C=Cc3ccccc3N2CC)SC1=S | 3.55 µM (active) | – |
| COc1cc(C2CC(=O)c3c([nH]c(C(=O)OCCOC(C)C)c3C)C2)cc(OC)c1OC (stereo not given) | – | 4.07% [at 57.5 µM] |
| CS(=O)(=O)Nc1cccc(-c2ccc3ncnc(Nc4ccc(F)cc4)c3c2)c1 | – | -9.98% |
| Cc1sc2ncnc(Nc3ccccc3)c2c1C | – | -11.9% |
| N#CC(C#N)=C1C=CC=CN1/C(=C\c1ccco1)C(=O)c1ccc(Cl)cc1 | – | -19.5% |
| CCOc1ccc(/C(O)=C2/C(=O)C(=O)N(c3ncccn3)C2c2ccccc2)cc1 (stereo not given) | – | -14% |
